PubChem BioAssay (NCATS)
Results filed as inconclusive are left out. Active and inactive are the calls of the source. The call rests on the fitted dose curve; in most records, active means well fitted activation curve with a large enough effect; inconclusive means small, poorly fitted or top-dose-only effect; inactive means flat fitted curve, though single readings scatter.

assay: Cellular Toxicity (caspase-3) Hek293 (AID 664); conditions: HEK293 caspase-3 activation, DMSO = 0%, 100 µM tamoxifen = 100%; series mostly up to 92.2 µM;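 further: cells exposed to compound for 16 h at 37 °C before readout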
From the text: NIH Chemical Genomics Center [NCGC]
NIH Molecular Libraries Screening Centers Network [MLSCN]
National Institutes of Environmental Health Sciences [NIEHS]
National Toxicology Program [NTP]
We have developed a 1536-well cell-based assay for quantitative high throughput screening (qHTS) against a number of cell lines to determine in vitro caspase 3/7 of small molecules. This particular assay uses the Hek 293 cell line which is derived from human embryonic kidney cells.
NCGC Assay Protocol Summary:
The Caspase-Glo 3/7 assay (Promega) is a homogeneous method to measure caspase-3 and caspase-7 activities in cultured cells. The quantitation of caspase 3/7 activity is based on the cleavage of a peptide-aminoluciferin substrate. After caspase cleaves the substrate the free aminoluciferin is liberated and serves as the substrate of luciferase, which generates the light. The luminescent signal is proportional to amount of caspase 3/7 activity present.
Using the Caspase-Glo 3/7 assay, the amount of caspase 3/7 activity was measured in the Hek 293 cell line with complete culture medium following compound treatment for 16 hours. The assay was performed in opaque white 1536-well plates. In the screen, tamoxifen and doxorubicin were used as positive controls. Library compounds were measured for their ability to cause the activation of caspase 3/7 in the cell line, as reflected by an increase in luminescence signal, in a concentration-dependent manner. Data were normalized to the controls for basal activity (DMSO only) and 100% stimulation (100 uM tamoxifen). AC50 values were determined from concentration-response data modeled with the standard Hill equation.
qHTS protocol for caspase 3/7 assay in Hek 293 cells
[Step] [Parameter] [Value] [Description]
2. Time; 5 hr; 37 °C incubation
4. Controls; 23 nL; Tamoxifen 0.23 uM to 100 uM & Doxorubicin 7.0 pM to 100 uM
5. Time; 16 hr; 37 °C incubation
6. Reagent; 5 uL; Caspase-Glo 3/7 reagent
7. Time; 20 min; Room Temperature
8. Detection; Luminescence; Viewlux plate reader
Keywords: caspase 3/7, apoptosis, Hek 293 cell line, luminescence, NTPHTS, NTPHTS_NCGC, NIEHS, EPA, DSSTox, MLSMR, MLSCN, NIH Roadmap, qHTS, NCGC

| SMILES | outcome |
| --- | --- |
| OC[C@H]1O[C@@H]2O[C@H]3[C@H](O)[C@@H](O)[C@@H](O[C@H]4[C@H](O)[C@@H](O)[C@@H](O[C@H]5[C@H](O)[C@@H](O)[C@@H](O[C@H]6[C@H](O)[C@@H](O)[C@@H](O[C@H]7[C@H](O)[C@@H](O)[C@@H](O[C@H]8[C@H](O)[C@@H](O)[C@@H](O[C@H]1[C@H](O)[C@H]2O)O[C@@H]8CO)O[C@@H]7CO)O[C@@H]6CO)O[C@@H]5CO)O[C@@H]4CO)O[C@@H]3CO | inactive |
| Oc1c(Cl)cc(Cl)c(Cl)c1Cc1c(O)c(Cl)cc(Cl)c1Cl | inactive |
| CCCN(CCC)S(=O)(=O)c1ccc(C(=O)O)cc1 | inactive |
| O=C(O)c1ccc(S(=O)(=O)N(Cl)Cl)cc1 | inactive |
| COc1cc([C@H]2Oc3cc([C@H]4Oc5cc(O)cc(O)c5C(=O)[C@@H]4O)ccc3O[C@@H]2CO)ccc1O | inactive |
| CCOc1ccc(NC(C)=O)cc1 | inactive |
| C/C=C/c1ccc(O)c(OC)c1 | inactive |
| NCCNc1cccc2ccccc12 | inactive |
| COc1ccc(C(=O)c2ccccc2)c(O)c1 | inactive |
| COc1ccc(C(Cl)=C(c2ccc(OC)cc2)c2ccc(OC)cc2)cc1 | inactive |
| NC(=O)c1ccccc1O | inactive |
| CCOc1ccccc1C(N)=O | inactive |
| C=C[C@H]1CN2CC[C@H]1C[C@@H]2[C@@H](O)c1ccnc2ccc(OC)cc12 | inactive |
| CCCCC(CC)COC(=O)c1ccc(N(C)C)cc1 (centres undefined) | inactive |
